Experimental data from PubChem BioAssay AID1018 (Sanford-Burnham Center for Chemical Genomics, 2008).
Among all 200,000 compounds or so, about 15 (0.007%) were called active. Many of the other results were omitted from the sample, so actives are more common in it than they were. Unmarked numbers belong to inactive results. No stated cut-off is given here; in the data, active means displacement above about 50%; inactive means the rest.

The molecules below were run against E3 ubiquitin-protein ligase XIAP (Homo sapiens) (UniProt P98170) (assay: small molecules displacing peptide from XIAP – biochemical, IAP family, fluorescence polarization (AID 1018)). Details: XIAP BIR domain, at 20 µM, stronger effect = higher value.
Chain of E3 ubiquitin-protein ligase XIAP (Homo sapiens) (P98170 whole entry, looked up, the tested form may be a part): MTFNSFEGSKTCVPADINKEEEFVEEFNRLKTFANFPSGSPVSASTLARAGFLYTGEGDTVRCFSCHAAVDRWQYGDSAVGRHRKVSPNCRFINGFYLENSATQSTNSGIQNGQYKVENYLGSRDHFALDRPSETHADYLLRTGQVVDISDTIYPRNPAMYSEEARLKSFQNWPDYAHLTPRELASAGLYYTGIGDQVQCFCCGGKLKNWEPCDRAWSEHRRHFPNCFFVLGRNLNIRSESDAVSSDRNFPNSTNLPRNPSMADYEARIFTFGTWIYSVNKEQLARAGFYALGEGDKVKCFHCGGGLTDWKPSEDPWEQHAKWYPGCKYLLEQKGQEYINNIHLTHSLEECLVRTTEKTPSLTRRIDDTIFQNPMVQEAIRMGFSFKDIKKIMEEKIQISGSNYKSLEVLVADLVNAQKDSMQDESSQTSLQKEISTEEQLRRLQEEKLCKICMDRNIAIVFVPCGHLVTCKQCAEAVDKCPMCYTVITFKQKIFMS
In the case of O=C(COc1cccc(NC(=O)c2cccc([N+](=O)[O-])c2)c1)c1ccc(Br)cc1, the displacement is reported as -6.2%. With Cc1ccc(C)c(NC(=S)N(C)CCO)c1 the displacement was -3.7%. Cc1onc(-c2c(F)cccc2Cl)c1C(=O)N1CCc2ccccc2C1 gave a displacement of -8.4%. For CCN1CCCC1CNC(=O)Cn1cccc1C(=O)c1ccccc1 (configuration not stated), the displacement was -6.4%. Molecule COc1cc(OC)c(C(=O)NCC(c2cccs2)N(C)C)cc1OC (configuration not stated) has a displacement of -4.3%. CC(C)Cn1c2c(c(O)c(C(=O)Nc3ccc(F)cc3)c1=O)CCCC2 gave a displacement of 0.5%. CC(=O)C(C)Oc1cc(C)cc2oc(=O)c(C)c(C)c12 (configuration not stated) was tested, and the displacement was -5.9%. In the case of CN1CCN(C2CCCCCC2)CC1, the displacement is reported as -7.6%. Cc1cccc(S(=O)(=O)NCC2CCCO2)c1 (configuration not stated) showed a displacement of -6.3%. Work on CCc1c(C)nc2c(Br)cccc2c1SCCC#N yielded a displacement of -0.5%. C#CCOCCOCCOCCNc1nc(N2CCN(C(=O)[C@H](CCCCN)n3cc([C@@H](N)C(C)CC)nn3)CC2)nc(N2CCN(C(=O)[C@H](CCCCN)n3cc([C@@H](N)CO)nn3)CC2)n1 (some centres not stated) gave a displacement of 3.3%. O=C(NCCCO)c1ccc(CSc2nc3ccccc3[nH]2)cc1 was tested, and the displacement was -4%. In the case of COc1ccccc1CCc1nnc(CCC(=O)NCCCOc2cccnc2)o1, the displacement is reported as -4.3%. Work on CCN1CCN(C(=S)Nc2cc(S(=O)(=O)N(CC)CC)ccc2C)CC1 yielded a displacement of -2.7%. For COCCN1CCN(c2c3c(nc4cc(-c5cccc(F)c5)nn24)CCC3)CC1, the displacement was -10.3%. COc1ccccc1N1CCN(C(=O)CCN2C(=O)c3cccc4cccc(c34)C2=O)CC1 was tested, and the displacement was -4.4%. O=S(=O)(/C=C/c1ccccc1)N1CCN(c2ccccc2)CC1 gave a displacement of -3.9%. For Cc1nn2cc(-c3ncc(C(F)(F)F)cc3Cl)cnc2c1Br, the displacement was -5.1%. In the case of O=C(Cn1c(=O)oc2cc(S(=O)(=O)N3CCCCC3)ccc21)N1CCc2ccccc2C1, the displacement is reported as -5.2%. Molecule COc1ccc(OC)c(NC(=O)C23CC4CC(C2)CC(n2cnc(Br)n2)(C4)C3)c1 has a displacement of -3.2%. Molecule CCC(/C=N/NC(=O)C(=O)N/N=C/C(CC)CC)CC has a displacement of -0.2%. Work on O=C(NC1CCCc2ccccc21)c1ccc(S(=O)(=O)N2CCOCC2)cc1 (configuration not stated) yielded a displacement of -3.4%. In the case of O=C(O)CCCNc1cc(N2CCC3(CC2)OCCO3)c2noc3c2c1C(=O)c1ccccc1-3, the displacement is reported as 87.1% (active). With CC(=O)C1C(c2cccc(F)c2)NC(=O)NC1(O)C(F)(F)F (configuration not stated) the displacement was 0%. With Cc1ccc(Cn2nnc3c(=O)[nH]c(C4CCN(S(=O)(=O)c5ccc(F)cc5)CC4)nc32)cc1 the displacement was 63.3% (active). In the case of Cc1ccc2nc(C3CCCN(C(=S)Nc4ccccc4C)C3)[nH]c2c1 (configuration not stated), the displacement is reported as -10%. CCN1/C(=C/c2ccc3cc(C)ccc3[n+]2CC)Sc2cc(C)ccc21 showed a displacement of 1.8%.
